UBC13 polyUb – inhibitors of human UBC13 polyubiquitin chain formation. TR-FRET. P61088. inhibition, % at 20 µM. 330,000 tested, 0.47% active. AID 485273; in the data active means inhibition above about 45%, passing the limit was not always enough
Target sequence (P61088 whole entry, looked up): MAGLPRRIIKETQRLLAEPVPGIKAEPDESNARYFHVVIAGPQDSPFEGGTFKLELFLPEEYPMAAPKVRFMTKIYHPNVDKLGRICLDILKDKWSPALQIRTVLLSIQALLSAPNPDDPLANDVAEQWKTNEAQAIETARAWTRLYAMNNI
dFosB act – enhances mouse delta FosB homodimer DNA binding. purified delta FosB, TAMRA-CDK5 oligo fluorescence polarization; percent of positive-control signal above neutral wells. activation, % at 25 µM. 340,000 tested, 0.99% active. P13346. AID 493131;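 active means mean activation above about 17%, with every replicate also reaching it, limit read from the data, passing the limit was not always enough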
Target sequence (P13346 whole entry, looked up): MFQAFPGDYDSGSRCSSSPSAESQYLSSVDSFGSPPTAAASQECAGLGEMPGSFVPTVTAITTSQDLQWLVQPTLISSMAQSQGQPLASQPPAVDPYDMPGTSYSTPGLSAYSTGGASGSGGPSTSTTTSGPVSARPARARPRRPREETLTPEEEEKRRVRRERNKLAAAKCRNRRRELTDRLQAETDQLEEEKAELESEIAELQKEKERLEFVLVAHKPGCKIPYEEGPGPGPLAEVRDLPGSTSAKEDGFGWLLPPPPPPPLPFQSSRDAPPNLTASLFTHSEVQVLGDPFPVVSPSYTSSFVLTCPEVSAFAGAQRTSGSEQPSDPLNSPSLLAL
Yeast superoxide – yeast age-related superoxide inhibition as caloric restriction mimetic; S. cerevisiae aged cells, superoxide DHE fluorescence; stronger effect = lower value; 330,000 tested, 0.18% active; superoxide response (% of plate mean), % at 10 µM;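 active means superoxide response under a set limit, about three screen SD below normal, cut at about 65% in these data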;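 further: yeast aged for seven days with compound at 30 °C before DHE staining; 100% = average MFI of all compound-treated wells on the plate with controls excluded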
NALP1 yeast inh – inhibitors of NALP1 inflammasome in yeast | S. cerevisiae NALP1/ASC/caspase-1 growth, X-gal OD620, 72 h | inhibition, % at 10 µM | 280,000 tested, 0.61% active | AID 2071; in the data active means inhibition mostly above about 24%, no sharp cut-off; inactive means mostly below about 32%
NR3A LBD binder – modulators (binders) of human NR3A ligand-binding domain. 340,000 tested, 2.5% active. Tm shift relative to glycine control, % at 25 µM. NR3A LBD differential scanning fluorimetry, Tm shift; 0% = protein alone, 100% = glycine-bound protein. AID 1259313;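 active means melting temperature shift of at least 10% of the positive control shift, at one fixed dose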
Starred values were filed as active, the others as inactive; ? = inconclusive; . = no result given; ! = not active in a repeat. Rows were chosen to be rich in hits. Some 4.3% of all compounds tested hit in one or more screens of this group.

SMILES | UBC13 polyUb | dFosB act | Yeast superoxide | NALP1 yeast inh | NR3A LBD binder
N#C/C(=C/c1ccc(Br)s1)C(=O)NCCc1c[nH]c2ccccc12 | -5 | 3 | 102 | 15 | 23*
COc1ccc(C(=O)N/N=C2/SCC(=O)N2Cc2ccc3c(c2)OCO3)cc1OC | -1 | -4 | 80 | 8 | 11*
CN(C)c1ccc(/C=C(/NC(=O)c2ccccc2)C(=O)NCCCn2ccnc2)cc1 | -33 | -1 | 102 | 20 | -2
O=C(C1=C[C@@H]2[C@H]3C(=O)N(c4cccc(Cl)c4)C(=O)[C@H]3[C@@H](C(=O)c3ccc(Cl)cc3)N2C=C1)c1ccccc1 | -12 | 9 | 97 | 23 | 14*
COc1ccc(C(=O)NC(=S)Nc2cccc(NC(=O)c3ccco3)c2)cc1[N+](=O)[O-] | -18 | 5 | 97 | 16 | 12*
O=C(Cn1cc(C(F)(F)F)cc(Cl)c1=O)NCc1ccccc1 | -10 | -2 | 100 | 12 | 1
Cc1nc2ccc(NC(=O)c3ccccc3)cc2s1 | 0 | -16 | 98 | 7 | -27
O=C(NNC(=O)c1cc(-c2ccc(Cl)c(Cl)c2)nc2ccccc12)Nc1ccccc1 | -17 | 5 | 74 | -7 | 29*
C/C(=N\Nc1cc(C)nc(-c2ccccc2O)n1)c1ccccc1O | 3 | -1 | 96 | -14 | 26*
COc1ccc(OC)c(C2=NOC(C(=O)Nc3cc(C)on3)C2)c1 (stereo not given) | -1 | -1 | 80 | 34* | 0
NCCc1nnc(SCc2c(Cl)cccc2Cl)o1 | 6 | -6 | 92 | 39* | 1
Cc1ccc(NC(=O)Cn2cnc3c(cnn3C(C)(C)C)c2=O)cc1 | -3 | 3 | 110 | 19 | 2
CCCCCCC#Cc1cncc(C(=O)NNC(=O)Nc2cc(Cl)cc(Cl)c2)c1 | -17 | . | 86 | 0 | 16*
CN(C)S(=O)(=O)c1ccc(N2CCOCC2)c(C(=O)NCc2ccc3c(c2)OCO3)c1 | 1 | -6 | 62* | . | 1
C/C(=N/NC(=O)CNC(=O)C1COc2ccccc2O1)c1ccc([N+](=O)[O-])cc1 (stereo not given) | 24 | -8 | 98 | 2 | -7
Cc1ccc(C)c(S(=O)(=O)N2CCN(c3ncccn3)CC2)c1 | -1 | -6 | 88 | 34* | -2
COc1ccc(C2c3[nH]c4ccccc4c3CCN2CCCn2cccn2)c(C)c1C (stereo not given) | 10 | -7 | 91 | 51* | 1
c1ccc(Cc2nn3c(COc4ccccc4)nnc3s2)cc1 | 7 | -2 | 108 | 32 | -1
Cn1c(N/N=C/c2c[nH]c3ccccc23)nc2ccccc21 | -4 | ? | 110 | 5 | 19*
N#CC(CO)(Cc1ccc(OC(F)F)cc1)c1nc2ccccc2[nH]1 (stereo not given) | 10 | 2 | 91 | 34 | -7
COc1cc(CCNC(=O)c2cnn3ccccc23)cc(OC)c1OC | -1 | -10 | 99 | 14 | 22*
CC(=O)Nc1ccc2c(c1)c1ccccc1n2C(C)=O | -1 | 13 | 104 | 14 | -2
O=S(=O)(c1ccc(Cl)c(C(F)(F)F)c1)N1CCN(c2ccccn2)CC1 | 0 | 0 | 98 | 6 | -3
O=C(Nc1cccc(-c2cn3cccnc3n2)c1)Nc1ccccc1F | 9 | -7 | 92 | 4 | 12*
COc1cc(/C=C/c2noc(-c3ccccc3O)n2)cc(OC)c1OC | 12 | 9 | 93 | 21 | -1
SMILES | UBC13 polyUb | dFosB act | Yeast superoxide | NALP1 yeast inh | NR3A LBD binder
Cc1ccc(-c2nnc(Nc3ccc(CC(N)=O)cc3)c3ccccc23)cc1S(=O)(=O)NCC1CCCO1 (stereo not given) | -7 | -14 | 92 | 0 | -1
O=C1NC(c2ccccc2)(C(F)(F)F)C(=O)N1Cc1cccnc1 (stereo not given) | 4 | -2 | 90 | . | 20*
Cc1cc(C(=O)N/N=C/c2ccc(-c3ccc(C)c(Cl)c3)o2)n[nH]1 | -20 | . | 111 | 16 | 15*
CCC(=O)NC(=S)Nc1ccc(NC(=O)c2ccc(C)c([N+](=O)[O-])c2)cc1 | -10 | 7 | 110 | 28 | 34*
CC(=O)c1ccc(-n2c(SCC(=O)c3c[nH]c4ccccc34)nc3ccccc3c2=O)cc1 | -2 | -1 | 90 | 20 | 16*
Cc1ccc(NC(=O)c2ccc(F)cc2F)cc1NS(C)(=O)=O | 2 | . | 102 | . | -1
CCOc1cc(CNC2CCCC2)cc(Cl)c1OCc1ccc(F)cc1 | 19 | -20 | 106 | 97* | -4
CCOC(=O)C1CCCN(CC(=O)Nc2nccs2)C1 (stereo not given) | 1 | -1 | 100 | -4 | 4
Nc1nc(N)nc(-c2ccc([N+](=O)[O-])o2)n1 | . | 3 | . | . | 5
CCOC(=O)C1=CN(Cc2cccc(-c3ccc4c(c3)OCO4)c2)S(=O)(=O)N(C)C1C (stereo not given) | . | 2 | 93 | . | 6
O=C(Nc1ccc(S(=O)(=O)Nc2ncccn2)cc1)c1ccccc1Cl | -2 | 2 | 99 | 4 | -3
COc1ccc(-c2oc3ccccc3c2C(=O)OCc2ccccc2OC)cc1 | 28 | -12 | 93 | 5 | 17*
O=C(CC(=O)Nc1cccc(Cl)c1)N/N=C\c1ccccc1 | 11 | 2 | 103 | 29 | -11
CC1=C(C(=O)OC(C)C)C(c2ccccc2)NC(=S)N1C (stereo not given) | 1 | 1 | 101 | 14 | 7
COc1ccc2c(CC(=O)OCC(=O)c3ccccc3OC)coc2c1 | -1 | 2 | 114 | 12 | -1
Cc1cccc(NC(=S)NCCc2c[nH]c3ccccc23)c1 | -10 | 1 | 97 | 20 | 28*
O=C1CSC(=S)N1/N=C/c1cc(Br)c(O)c(Br)c1 | . | 4 | 94 | 0 | 2
O=C(Nc1nc(-c2ccccc2)cs1)Nc1ccc(F)cc1F | 4 | 1 | 110 | 1 | 2
CCN(CC)CCNC(=O)c1ccc(Cl)c(S(=O)(=O)Nc2ccc(Cl)cc2)c1 | 1 | -6 | 105 | 13 | 21*!
CC(=O)Nc1ccc(S(=O)(=O)N(CCO)Cc2ccccc2)cc1 | -3 | -3 | 96 | 16 | 1
Cc1ccc(-c2csc3nc(C)n(N)c(=O)c23)cc1 | 1 | 0 | 110 | -9 | -1
O=C(/C(=N\O)n1cncn1)c1ccc(Cl)cc1Cl | -5 | -11 | 122 | 27 | 0
OC/C(Br)=C(\Br)CO | -2 | -2 | 112 | . | 0
CC12CCC(C(=O)NCc3ccccc3)(OC1=O)C2(C)C (stereo not given) | -10 | -4 | 90 | 20 | 1
O=C(Nc1ccc(Cl)cn1)c1ccc(-c2cc(Cl)ccc2Cl)o1 | 8 | ? | 104 | -6 | 16*
SMILES | UBC13 polyUb | dFosB act | Yeast superoxide | NALP1 yeast inh | NR3A LBD binder
CCC(C)c1ccc(C(CC)NC(=O)C2CCCO2)cc1 (stereo not given) | -8 | -1 | 99 | 27 | 3
Cc1ccc(NC(=S)NN(C)c2cc(C)nc(C)n2)cc1 | 1 | -6 | 104 | 12 | 1
COc1ccccc1CN(C(=O)c1cnccn1)C(C(=O)NC1CCCCC1)c1cc(OC)c(OC)c(OC)c1 (stereo not given) | 0 | -8 | 110 | -4 | -2
CCCn1c(CCC(=O)Nc2ccccc2Cc2ccccc2)nc2cc(S(=O)(=O)N3CCOCC3)ccc21 | -4 | -2 | 99 | -5 | -7
O=C(Nc1cccc([N+](=O)[O-])c1)Nc1cccc([N+](=O)[O-])c1 | 10 | -4 | 88 | -8 | 26*
Cc1cccc(NC(=O)c2ccc(-c3ccccc3[N+](=O)[O-])o2)c1 | -12 | 0 | 106 | 14 | 27*
